# Among all 65,000 compounds or so, about 450 (0.69%) were called active. The sample holds actives, similar compounds and a random draw of the others, so the mix is not that of the screen. Values without a mark were called inactive.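 Rule for the calls: active = activation above a set limit, the screen-wide mean activation plus 3 SD (cut at about 8.5% in these data); inactive = the rest.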
# Biological target: 5-hydroxytryptamine receptor 1E (Homo sapiens) (UniProt P28566)
# Assay: 5-HT1E receptor agonists, primary screen, cell-based, HTS (AID 574);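 note: 100% = positive control agonist at 1 µM giving full maximal response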
# Conditions: CHO 5-HT1E Ga15 NFAT-bla reporter, FRET; at 6 µM; stronger effect = higher value; 0% DMSO wells, 100% control agonist wells
# Sequence of 5-hydroxytryptamine receptor 1E (Homo sapiens) (P28566 whole entry, looked up): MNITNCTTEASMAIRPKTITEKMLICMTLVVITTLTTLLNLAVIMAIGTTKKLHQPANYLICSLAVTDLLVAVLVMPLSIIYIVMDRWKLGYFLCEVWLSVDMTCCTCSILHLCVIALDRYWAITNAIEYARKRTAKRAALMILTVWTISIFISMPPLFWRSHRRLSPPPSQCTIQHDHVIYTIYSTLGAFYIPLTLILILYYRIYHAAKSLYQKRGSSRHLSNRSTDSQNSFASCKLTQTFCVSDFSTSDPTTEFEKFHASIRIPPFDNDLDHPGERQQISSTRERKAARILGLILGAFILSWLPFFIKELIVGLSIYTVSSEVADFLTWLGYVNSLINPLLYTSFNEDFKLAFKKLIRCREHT
row,Compound,activation
1,CC(c1ccccc1)n1c(NCCCn2ccnc2)nc2c1c(=O)[nH]c(=O)n2C (centres undefined),-0.6%
2,CCn1c(=O)cc(OCC(=O)NCCCN2CCN(c3cccc(Cl)c3)CC2)c2ccccc21,7.6%
3,CSc1nc2ccc(S(=O)(=O)N3CCc4ccccc43)cc2s1,0.9%
4,O=C(/C(=N\O)n1cncn1)c1ccc(Br)cc1Br,0.1%
5,Cc1ccc(CCn2c3c(c4ccccc42)CN(C)CC3)cn1,0.2%
6,CCS(=O)(=O)N1CCN(C(=O)c2cccs2)CC1,0.5%
7,Cc1ccccc1NC(=O)c1cnn(-c2ccccc2)c1NC(=O)c1ccco1,0.5%
8,Nc1nnnn1/N=C/c1cccs1,-0.8%
9,Cc1oc(-c2cccc(Cl)c2)[n+]([O-])c1C,0.2%
10,Cn1nnnc1SCc1cc(=O)[nH]c2ccccc12,-0.5%
11,CCOCC(=O)NCc1ccc2c(c1)cc(C)n2C,0.7%
12,Cc1nc2c(-c3ccccc3)c(C)[nH]n2c(=O)c1Cl,-0.7%
13,Cc1ccc(C(=O)COc2cccc(NC(=O)c3ccco3)c2)cc1,0.2%
14,CC(C)Cn1c(CCC(=O)O)ccc1-c1cccs1,0.6%
15,O=C(CN1CCN(CC(=O)Nc2ccc3c(c2)OCO3)CC1)Nc1ccc(F)cc1,-0.7%
16,Cc1cc(C(=O)COC(=O)c2cccs2)c(C)n1-c1c(C)n(C)n(-c2ccccc2)c1=O,-0.2%
17,O=C(Nc1ccccc1C(=O)N1CCOCC1)C1CCC(=O)N1C1CCCC1 (centres undefined),0.6%
18,CC1Cc2ccccc2N1C(=O)Cn1cnc2ccccc2c1=O (centres undefined),-0.8%
19,CC1CCCC(C)N1CCCNC(=O)c1cc2c(=O)n(C)c3ccccc3c2n1C (centres undefined),0.8%
20,Cc1cc(=O)cc(C)[nH]1,33.2% (active)
21,O=C(O)CCN1C(=O)CC2(CCCCC2)C1=O,9.8% (active)
22,CCOC(=O)c1sc(N(Cc2ccccc2)C(=O)CN2C(=O)CN(C)C2=O)nc1C,0.8%
23,COc1ccc(S(=O)(=O)Nc2ccc(S(=O)(=O)N3CCCCC3)cc2)cc1OC,0.4%
24,CC(=O)c1cccc(NC(=O)N2CCCC2C(=O)NCCC(C)C)c1 (centres undefined),-0.1%
25,CCOc1ccc(C(CC(=O)O)NC(=O)COc2ccccc2)cc1 (centres undefined),-1.3%
26,O=C(Nc1cccc2c1CCCC2)C1CCN(C(=O)NC2CCCCC2)CC1,-1.2%
27,CCCCC(CCC(=O)Nc1ccc(C(=O)OCC)cc1)C(=O)O (centres undefined),-0.3%
28,CN(C)CCNC(CC(=O)Nc1ccc(Cl)c(Cl)c1)C(=O)O (centres undefined),0.3%
29,COCCNC(=O)Cn1cc2c(n1)CCCCC2,-0.1%
